Among the data in PubChem BioAssay (NCI) are growth values, retold here.

The panel holds about 83,000 compounds, 20% with a hit somewhere; the sample as a whole holds those more often.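 Testing used 96-well plates and a 48-hour single-concentration exposure. Example: -40 means 40% of the starting cells died.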 Unmarked numbers belong to inactive results. Calls of active or inactive are those of the source. The calls were made as follows: active = growth percent below 10; inactive = the rest.

This assay deals with MDA-MB-435 melanoma. As to the kind of experiment: NCI-60 one-dose screen, 48 h (100 = growth as untreated, 0 = no growth, -100 = all killed). Conditions: 10 µM.
`Cc1n[nH]c(C)c1N=Nc1cccc2c1C(=O)c1ccccc1C2=O`: the growth is 107%.

For the compound `O=C(CCCCNC(=O)c1nc(-c2ccccc2)n(-c2ccccc2)n1)NO`, the growth is 79.2%. With `Cc1c(Cl)cccc1NC(=O)CN1CCOCC1`, the growth is 98.7%. The figure for `COc1ccc2nc3cc(Cl)ccc3c(N)c2c1` is -74.2% (active); for `Cc1ccc(C(=O)/C=C/c2ccccc2)s1` it is 98.5%. The figure for `CC(=O)/C(=C/c1ccc(Br)cc1)C(=O)c1ccccc1` is 65.9%; for `CN1C(=O)C2(Nc3cc(Cl)ccc3S2)c2cc(Cl)ccc21` (stereo not given) it is 98.4%; for `COc1cc(CNC(=O)C2CSC3(C)c4ccccc4C(=O)N23)cc(OC)c1OC` (stereo not given) it is 105%. The figure for `Brc1ccc2c(c1)-c1ccccc1C1=NCCN12` is 1.68% (active); for `COc1cc(-c2nn(-c3ccc(NC(=O)NCCNS(=O)(=O)c4ccc(F)cc4)cc3)cc2-c2ccncc2)ccc1Cl` it is -0.232% (active); for `Cc1cc(Cl)ccc1Nc1nc(C(F)(F)F)ccc1C(=O)N/N=C/c1cccc(O)c1` it is 56%. Turning to `CS(=O)(=O)c1nccc(-c2c(-c3cccc(OCc4ccc(F)cc4)c3)nc3sccn23)n1`, the growth is 81.3%. The result for `COc1cc(/C=C/c2cc(/C=C/c3ccc(O)c(OC)c3)n(C(=O)Nc3ccc(C)cc3)n2)ccc1O` reads -1.64% (active).

Take `CCCN(CCC)C(=O)[C@H](CC)[C@@H]1CC[C@@H](C)[C@@H]([C@H](C)[C@@H](O)[C@@H](C)C(=O)[C@H](CC)C2O[C@]3(C=C[C@@H](O)[C@]4(CC[C@@](C)([C@H]5CC[C@](O)(CC)[C@H](C)O5)O4)O3)[C@H](C)C[C@@H]2C)O1` (stereo not given in full): the growth was 3.17% (active). Turning to `COc1cc2cc(Oc3ccc(NC(=O)c4cccc(C(F)(F)F)c4)cc3)c(C)nc2cc1OC`, the growth is 24.5%. The result for `CCc1cc(Cl)c(OC)c(C(=O)NCC2CCCN2CC)c1O` (stereo not given) reads 92.7%; that for `CN1CCc2c(sc3nc4n(-c5ccc(Cl)cc5)cnn4c(=O)c23)C1`, 102%.

On to `O=C(N/N=C/c1ccc([N+](=O)[O-])cc1)c1ccccc1Nc1cccc(C(F)(F)F)c1`, for which the growth was 103%.

As for `COc1ccc(/C=C2\CCCC3=C2NC(N)=NC3c2ccc(OC)c(OC)c2)cc1OC` (stereo not given), the growth was 30.8%. The figure for `CCOC(=O)CN(c1sc(C)c(C)c1C(=O)OCC)S(=O)(=O)c1ccc(C)cc1` is 102%; for `CC(=O)OC1CC2C(C)(C)CCC[C@]2(C)C2=C1C(O)=C(C(C)C)C(=O)C2=O` (stereo not given in full) it is -37.9% (active); for `CCC(=O)OC1CCC2C3CCC(=O)OC3C(C)(CCC(=O)O)CC12C` (stereo not given) it is -15.3% (active). The result for `O=[N+]([O-])c1ccc(NCSc2ccc(Cl)cc2)cc1` reads 109%; that for `CNC(=O)c1cn(C2CC2)c2cc(N3CCN(C(=O)c4cc(OC)c(OC)c(OC)c4)CC3)c(F)cc2c1=O`, 108%; that for `CCCCN(CCCC)C(=O)[C@H](CC)[C@@H]1CC[C@@H](C)[C@@H]([C@H](C)[C@@H](O)[C@@H](C)C(=O)[C@H](CC)C2O[C@]3(C=CC(=O)[C@]4(CC[C@@](C)([C@H]5CC[C@](O)(CC)[C@H](C)O5)O4)O3)[C@H](C)C[C@@H]2C)O1` (stereo not given in full), 44.6%. For `CCn1c2ccc(O)cc2c2c(C)c3c[n+](C)ccc3c(C)c21`, the growth is 64.9%. Take `COc1ccc(Cl)cc1Nc1nc(C(F)(F)F)ccc1C(=O)N/N=C/c1cc(OC)c(OC)c(OC)c1`: the growth is 37.1%.

`O=C(CI)OCC(COC(=O)CI)OC(=O)CI`: the growth was 91.5%. The result for `COc1ccc(-c2cc(-c3ccc(OC)c(OC)c3)nc(SCCCC(=O)NO)n2)cc1` reads 1.23% (active); that for `O=C(CSc1nnc(-c2ccc(Cl)cc2)o1)Nc1ccc(C(=O)/C=C/c2ccc(Cl)cc2)cc1`, 98.1%; that for `CCOc1ccccc1/C=N\N=C(\N)N/N=C/c1ccccc1OCC`, -3.3% (active). The figure for `CCCc1cn(CC(=O)Nc2nc3ccccc3s2)nn1` is 105%; for `Fc1ccc(C(c2ccc(F)cc2)C(Cl)Cl)cc1` it is 107%; for `COc1ccc2c(c1)CC=C1[C@@H]2CC[C@]2(C)C(=O)/C(=N/O)C[C@@H]12` it is 90.5%. The result for `Cc1ccc(Cl)cc1NC(=O)CCl` reads 83.1%. For `O=C(CCCSc1nc(-c2ccccc2)cc(-c2ccc(Cl)cc2)n1)NO`, the growth was 21.9%. The figure for `CC(=O)N[C@H](C(=O)N[C@@H](CCCNC(=N)N)C(=O)N[C@@H](CCCCN)C(=O)N[C@@H](CCCNC(=N)N)C(=O)N[C@]1(C)CCCCCC/C=C\CCC[C@@](C)(C(=O)N[C@@H](CCCNC(=N)N)C(=O)N[C@@H](CCC(=O)O)C(=O)N[C@@H](CC(C)C)C(=O)N[C@H](C(=O)N[C@@H](CCC(=O)O)C(N)=O)C(C)C)NC(=O)[C@H](CCC(N)=O)NC(=O)[C@H](CC(C)C)NC(=O)[C@H](CC(C)C)NC(=O)[C@H](CCCNC(=N)N)NC(=O)[C@H](CCCNC(=N)N)NC(=O)[C@H](CC(C)C)NC1=O)C(C)C` is 7.66% (active).

For `COc1ccc(-c2cc(-c3ccccc3)nc(SCCCC(=O)NO)n2)cc1`, the growth was -3.03% (active). In the case of `COc1ccc(C(=O)N2C=Cc3ccccc3C2C#N)cc1` (stereo not given), the growth is 72.3%. In the case of `COc1ccc(-c2cc(-c3ccc(Cl)cc3)nc(SCCCC(=O)NO)n2)cc1OC`, the growth was 19.6%.
